{
  "source": "PubChem BioAssay AID2320",
  "about": "(National Center for Advancing Translational Sciences (NCATS), 2010)",
  "note": "Records with an inconclusive call do not appear. Unmarked numbers belong to inactive results. Active and inactive are the calls of the source. The call rests on the fitted dose curve. Potency means the concentration at half of the fitted maximal effect.",
  "data": [
    {"assay": "A qHTS for Small Molecule Inhibitors of Shiga Toxin (Confirmatory); further: nearly all actives have a fitted effect of over 75% in size; on activity, positive = inhibition of toxin: 0% is about no effect", "details": "Cell-based Shiga toxin protection reporter assay; series mostly up to 38.3 µM; activity, positive = inhibition of toxin: at the top concentration", "units": {"activity, positive = inhibition of toxin": "%"}, "values": [
      {"smiles": "COc1ccccc1NC(=O)Nc1cc(F)ccc1F", "Potency": "20 µM (active)"},
      {"smiles": "Cc1cc(C(=O)COC(=O)c2cccn2C)c(C)n1Cc1ccco1", "Potency": "0.252 µM (active)"},
      {"smiles": "CCOC(=O)c1c(C)[nH]c(C2=NNC(=NC3CC3)SC2)c1C", "Potency": "0.0449 µM (active)"},
      {"smiles": "COc1cccc(OC)c1OCCCOc1ccc(C)cc1Br", "activity, positive = inhibition of toxin": 28.7},
      {"smiles": "O=C(/C=C/Nc1ccc(F)cc1F)c1ccco1", "Potency": "0.225 µM (active)"},
      {"smiles": "Cc1ccc(OCC(=O)NNC(=O)CCC(=O)Nc2ccc(C)cc2C)cc1", "activity, positive = inhibition of toxin": 19.3},
      {"smiles": "CCOC(=O)N1CCN(C(=O)CCC(=O)c2ccc(OCC)cc2)CC1", "activity, positive = inhibition of toxin": 5.96},
      {"smiles": "Cc1ccccc1C(=O)NN1CCOCC1", "activity, positive = inhibition of toxin": 15.9},
      {"smiles": "CSc1ccc(/C=C/C(=O)N2CCN(c3ccccn3)CC2)cc1", "activity, positive = inhibition of toxin": -0.0265},
      {"smiles": "CNC(=O)c1cccn(Cc2ccc(C(F)(F)F)cc2)c1=O", "Potency": "0.1 µM (active)"},
      {"smiles": "COc1cccc(C(=O)NNC(=O)C2CC(C)=C(C)CC2C(=O)O)c1", "note": "(stereo not drawn)", "activity, positive = inhibition of toxin": -47.7},
      {"smiles": "N#Cc1cc2c(nc1SCC(=O)Nc1cc(Cl)ccc1Cl)C1CCN2CC1", "Potency": "12.6 µM (active)"},
      {"smiles": "O=C(NC1CCCCC1)c1cccc(S(=O)(=O)N2CCCCC2)c1", "activity, positive = inhibition of toxin": -35.4},
      {"smiles": "COc1cc(O)c2c(c1)oc(=O)c1c3cc(O)c(O)cc3oc21", "Potency": "7.98 µM (active)"},
      {"smiles": "O=C(NCCc1c[nH]c2ccccc12)C(F)(F)F", "activity, positive = inhibition of toxin": -21.6},
      {"smiles": "C=CCn1c(=S)[nH]c2cc(-c3ccccc3)sc2c1=O", "Potency": "0.0113 µM (active)"},
      {"smiles": "Oc1ccc(C2C[C@H]3CC[C@@H]2C3)cc1O", "note": "(stereo partly drawn)", "Potency": "22.5 µM (active)"},
      {"smiles": "Cc1cccc(N2CCN(C(=O)Cc3ccc(Br)cc3)CC2)c1C", "Potency": "14.2 µM (active)"},
      {"smiles": "O=C(NNC(=O)c1nc(Cl)ccc1Cl)c1ccc(F)cc1", "activity, positive = inhibition of toxin": 23.4},
      {"smiles": "CC(=O)c1ccc(N2CCN(C(=O)c3ccc4nc[nH]c4c3)CC2)cc1", "activity, positive = inhibition of toxin": 21.4},
      {"smiles": "Cc1noc(/C=C/c2ccco2)c1S(=O)(=O)N1CCC(C(=O)N(C)Cc2ccccc2)CC1", "Potency": "22.5 µM (active)"},
      {"smiles": "COc1cc2c(c(OC)c1OC)-c1c(cc(OC)c(OC)c1OC)C[C@](C)(O)[C@@H](C)C2", "activity, positive = inhibition of toxin": 34.8},
      {"smiles": "COc1ccccc1C(=O)NNC(=O)c1ccc2ccccc2c1", "Potency": "0.0006 µM (active)"},
      {"smiles": "CCCC[C@@H]1C[C@H]1[C@@H](NC(=O)c1ccco1)c1ccc(Cl)cc1", "Potency": "8.95 µM (active)"},
      {"smiles": "Cc1ccc(N/C(C(Cl)=C(Cl)Cl)=C(/Cl)[N+](=O)[O-])c(C)c1", "activity, positive = inhibition of toxin": -15.4},
      {"smiles": "CON(C)S(=O)(=O)c1cccc(C(=O)NC2CCSc3ccccc32)c1", "note": "(stereo not drawn)", "activity, positive = inhibition of toxin": -17.3},
      {"smiles": "COc1ccc(C(=O)CSc2nnc(C(CO)NC(=O)c3ccc(OC)cc3)n2C)cc1", "note": "(stereo not drawn)", "activity, positive = inhibition of toxin": -22.9},
      {"smiles": "O=C(O)C1CCCCC1C(=O)Nc1ccc(-c2ccccc2)cc1", "note": "(stereo not drawn)", "Potency": "10 µM (active)"},
      {"smiles": "COc1cccc(C(C(=O)NC2CCCC2)N(C(=O)c2ccco2)C2CC2)c1OC", "note": "(stereo not drawn)", "Potency": "8.95 µM (active)"},
      {"smiles": "COc1ccc2[nH]c(-c3ccccc3)cc(=O)c2c1", "Potency": "0.0711 µM (active)"},
      {"smiles": "Cc1ccc(C(=O)CSc2nnnn2C(C)C)c(C)c1", "Potency": "0.449 µM (active)"},
      {"smiles": "CCOC(=O)C1=C(C)NC(=O)NC1c1ccc(OCC(=O)Nc2ccccc2)c(OC)c1", "note": "(stereo not drawn)", "activity, positive = inhibition of toxin": -50.5},
      {"smiles": "COc1ccccc1N(CCC#N)C(=O)CSc1nc(-c2ccccc2)cn1N", "activity, positive = inhibition of toxin": 28.7},
      {"smiles": "CCOC(=O)C1CCCN(c2nc3ccccc3nc2C(C#N)C(=O)OCC)C1", "note": "(stereo not drawn)", "activity, positive = inhibition of toxin": 38.5},
      {"smiles": "Cn1nccc1C(=O)Nc1sc2c(c1C#N)CCCC2", "Potency": "20 µM (active)"},
      {"smiles": "CCCn1c(C)cc(/C=C(\\C#N)C(=O)OCC(=O)Nc2ccc(OC)c(Cl)c2)c1C", "Potency": "8.95 µM (active)"},
      {"smiles": "O=C(NCCC1=CCCCC1)C1CCN(S(=O)(=O)c2cccc3cccnc23)CC1", "activity, positive = inhibition of toxin": 27},
      {"smiles": "CC1CCc2sc(C(=O)NN)cc2C1", "note": "(stereo not drawn)", "activity, positive = inhibition of toxin": 3.83}
    ]}
  ]
}
